Screening results from PubChem.
Hits are enriched below; roughly 6.6% of the tested compounds scored in any of these assays.
Gli-Sufu block – antagonists of Gli-Sufu signaling; Sufu-KO-LIGHT fibroblasts, Gli luciferase reporter luminescence; inhibition, % at 5 µM; actives 0.74% (n = 340,000);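 active = inhibition above about 55%, limit read from the data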
Beta cell apopt – blocks beta cell apoptosis. INS-1E cytokine-induced death, ATP luminescence, 48 h; percent of positive-control rescue, neutral wells zero. protection from apoptosis, % (test concentration not listed). actives 0.8% (n = 300,000);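 active = Every replicate reaches about 75%, or at least half do and their mean reaches it too, limit read from the data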;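 note: higher means more ATP so stronger rescue from cytokine killing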
CSC inhib – blocks cancer stem cells | cancer stem cell-like cells viability, luminescence | inhibition, % at 7.5 µM | actives 1.1% (n = 300,000) | AID 2717; in the data active = inhibition above about 75%; tested in HMLE shEcad cells
Mdm2-MdmX inh – human Mdm2/MdmX binding inhibition; SaOS-2 split-luciferase Mdm2/MdmX complementation, luminescence; O15151+Q00987; inhibition, % at 8 µM; actives 3% (n = 330,000);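 active = inhibition of at least 50% at 8 µM in the primary screen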
Target sequence (O15151 whole entry, looked up): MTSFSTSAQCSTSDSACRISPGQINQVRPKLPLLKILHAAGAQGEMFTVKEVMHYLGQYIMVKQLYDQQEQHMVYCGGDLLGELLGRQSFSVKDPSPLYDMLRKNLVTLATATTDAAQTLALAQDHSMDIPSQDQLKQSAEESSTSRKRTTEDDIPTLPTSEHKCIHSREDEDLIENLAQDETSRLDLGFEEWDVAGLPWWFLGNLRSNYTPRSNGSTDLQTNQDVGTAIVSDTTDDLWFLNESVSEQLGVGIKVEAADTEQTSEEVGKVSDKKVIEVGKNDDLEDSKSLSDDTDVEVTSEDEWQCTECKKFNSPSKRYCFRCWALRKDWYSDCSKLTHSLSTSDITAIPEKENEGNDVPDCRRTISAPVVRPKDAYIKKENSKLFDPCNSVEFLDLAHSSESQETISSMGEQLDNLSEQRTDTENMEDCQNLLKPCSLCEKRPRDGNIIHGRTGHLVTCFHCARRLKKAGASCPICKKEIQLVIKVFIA
Target sequence (Q00987 whole entry, looked up): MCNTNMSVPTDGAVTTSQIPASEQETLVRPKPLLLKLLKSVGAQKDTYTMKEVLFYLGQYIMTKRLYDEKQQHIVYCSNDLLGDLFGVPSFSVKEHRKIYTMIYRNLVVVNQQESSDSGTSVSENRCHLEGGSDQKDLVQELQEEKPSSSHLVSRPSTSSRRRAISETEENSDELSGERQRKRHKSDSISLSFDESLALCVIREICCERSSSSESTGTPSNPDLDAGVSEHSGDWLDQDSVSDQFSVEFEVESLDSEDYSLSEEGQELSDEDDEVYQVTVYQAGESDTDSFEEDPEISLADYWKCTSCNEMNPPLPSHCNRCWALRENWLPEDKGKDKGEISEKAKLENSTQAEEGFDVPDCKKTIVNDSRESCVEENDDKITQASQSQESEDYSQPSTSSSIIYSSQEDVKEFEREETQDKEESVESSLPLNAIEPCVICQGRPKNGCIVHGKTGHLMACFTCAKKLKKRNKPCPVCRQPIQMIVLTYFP
GRIN3A LBD mod – modulators (binders) of human NR3A ligand-binding domain; Tm shift relative to glycine control, % at 25 µM; actives 2.5% (n = 340,000); NR3A LBD differential scanning fluorimetry, Tm shift; 0% = protein alone, 100% = glycine-bound protein; AID 1259313;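 active = melting temperature shift of at least 10% of the positive control shift, at one fixed dose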
MPTP block – inhibitors of mitochondrial permeability transition pore; isolated mouse mitochondria, Ca2+ swelling absorbance, 30 min; inhibition, % at 10 µM; actives 1.4% (n = 360,000);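 active = inhibition of 50% or more, scaled per plate between neutral and stimulator controls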
MPTP counter – Rhodamine 123 counter-screen of mitochondrial pore hits; inhibition, % at 10 µM; AID 624504; isolated mitochondria, membrane potential, Rhodamine 123 fluorescence; shares compounds with MPTP block; actives 78% (n = 5,000); in the data active = inhibition above about 22%
MPTP abs DR – dose response confirmation of mitochondrial permeability transition pore inhibitors; shares compounds with MPTP block; isolated mitochondria swelling, absorbance; IC50, µM; actives 58% (n = 780); in the data active = IC50 below about 20 µM
MPTP cs DR – active in counter-screen for permeability transition pore inhibitors; isolated mitochondria counterscreen, fluorescence read-out; AID 651564; shares compounds with MPTP block; actives 49% (n = 780); IC50, µM; in the data active = IC50 below about 80 µM
Hits are given with their value; i = inactive; nt = not tested or not shown.

SMILES	Gli-Sufu block	Beta cell apopt	CSC inhib	Mdm2-MdmX inh	GRIN3A LBD mod	MPTP block	MPTP counter	others
N#CCC(=O)Nc1ccc(C(=O)OCC(=O)Nc2cccc(C(F)(F)F)c2)cc1	i	i	i	i	i	i	nt
CCOC(=O)c1cccc(NC(=O)CSc2nc3cccnc3n2C)c1	i	nt	i	i	i	73	29
C=CCNc1nc(Cl)nc(Nc2ccc(OC)cc2)n1	i	i	i	i	i	i	nt
CC(C)(C)c1ccc(C(=O)OC/C(O)=C(\C#N)c2nc3ccccc3s2)cc1	i	i	i	i	17	97	70
Cc1ccc(NC(=O)CN(C)C(=O)c2cccc(Br)c2)cc1	i	i	i	i	i	i	nt
O=C(COc1ccc(Br)cc1Br)NC(=S)Nc1cccc(CO)c1	i	i	i	i	i	i	nt
OC(COc1ccc(OCC(O)CN2CCN(Cc3ccccc3)CC2)cc1)CN1CCN(Cc2ccccc2)CC1 (stereo not drawn)	i	i	i	i	i	54	i	MPTP abs DR=12;MPTP cs DR=30
CN(Cc1ccccc1)CC(O)COc1ccc(CNCc2ccc(Cl)s2)cc1 (stereo not drawn)	i	i	i	i	i	91	i	MPTP abs DR=8;MPTP cs DR=36
CCOC(=O)c1c(CNCCN(CC)CC)n(C)c2cc(Br)c(OC)cc12	i	i	i	i	i	74	i	MPTP abs DR=i;MPTP cs DR=i
COc1ccccc1CNc1nc(NCc2ccc3occc3c2)c2sccc2n1	nt	nt	nt	nt	nt	72	99
CCNc1nc(NC(C)CC)nc(ON=C(C)C)n1 (stereo not drawn)	i	i	i	i	i	i	nt
O=C(CCCN1C(=O)/C(=C\c2cccs2)SC1=S)Nc1ccc(O)cc1C(=O)O	i	i	i	i	i	i	nt
CSc1cccc(NC(=S)Nc2ccc(F)cc2)c1	i	i	i	i	14	73	85
COc1ccc(OC)c(-c2csc(NC(=O)CSc3ccc([N+](=O)[O-])cc3)n2)c1	i	i	i	i	12	56	63
CCOC(=O)c1ccc(NC(=S)NCCc2ccccc2F)cc1	i	i	i	i	11	78	89
COc1ccc2sc(N(CCCN(C)C)C(=O)c3ccc(S(=O)(=O)N(C)Cc4ccccc4)cc3)nc2c1	i	nt	i	i	i	78.1	i	MPTP abs DR=8.11
CC1Oc2ccccc2C=C1/C=N/NC(=O)c1ccccc1O (stereo not drawn)	i	i	i	i	13	90	72
O=c1[nH]c(CN2CCCCC2)nc2c1C1(CCCCC1)Cc1ccccc1-2	i	i	i	i	i	77	i	MPTP abs DR=i;MPTP cs DR=i
CCCCNC(=O)C(CC)(ONc1ccccc1C(F)(F)F)c1ccccc1OC (stereo not drawn)	i	i	i	i	i	i	nt
O=C1CCCC(=O)C1=C1SCCS1	i	i	i	i	i	i	nt
O=C(Nc1ccc(Cl)cc1)Nc1cccnc1	i	i	i	i	13	64	83
COc1cccc(OCC(O)CN2CCC(Cc3ccccc3)CC2)c1 (stereo not drawn)	i	i	i	i	i	56	i	MPTP abs DR=19;MPTP cs DR=62
O=C(NCCCc1nc2ccccc2[nH]1)c1ccc(F)cc1	i	i	i	i	i	i	nt
O=C(Nc1ccc(OC(F)(F)F)cc1)N1CCc2nc(NCc3cccc(Oc4ccccc4)c3)ncc2C1	nt	nt	nt	nt	nt	92	96
O=C(Nc1ccccc1N1CCOCC1)c1cccc(F)c1	i	i	i	i	i	i	nt
SMILES	Gli-Sufu block	Beta cell apopt	CSC inhib	Mdm2-MdmX inh	GRIN3A LBD mod	MPTP block	MPTP counter	others
Cc1ccc(C)c(NC(=O)c2cc3ccccn3n2)c1	i	i	i	i	i	53	i	MPTP abs DR=i;MPTP cs DR=i
Cc1cc(C)n(-c2nc(NCCCN(C)C)c3c4c(sc3n2)COC(C)(C)C4)n1	i	i	i	i	i	i	nt
CN1CCN(NC(=O)c2cc(-c3ccc(Br)s3)nc3ccccc23)CC1	i	i	i	i	i	82	i	MPTP abs DR=15;MPTP cs DR=i
COc1ccc(-c2c(Sc3ccccc3)c3cc(-c4ccc5c(c4)OCO5)ccc3n2C)cc1	nt	nt	nt	nt	nt	i	nt
COC(=O)c1sccc1NC(=O)Nc1ccc(Cl)c(Cl)c1	i	i	i	i	i	103	107
CC(C)c1nnc(NC(=O)CCC(=O)NC2CCCCC2)s1	i	i	i	i	i	nt	nt
COc1cc(/C=C2\C(=O)N(c3ccccc3)N=C2C)ccc1Oc1ccc([N+](=O)[O-])cc1[N+](=O)[O-]	i	i	i	nt	i	88	61
CCOC(=O)c1c(C)[nH]c(C(=O)NCCc2ccc(OC)c(OC)c2)c1C	i	i	i	i	i	i	nt
Cc1cc2nc(-c3ccccc3)c(Cc3ccsc3)n2c(C)c1Br	nt	nt	nt	nt	nt	i	nt
CSc1ncc(Cl)c(C(=O)Nc2nnc(SC)s2)n1	i	i	nt	i	i	i	nt
CSc1ccccc1OCc1cc(C(=O)NCCn2ccnc2C)no1	i	i	i	i	i	i	nt
CC1(C)CC(=O)C(=Cc2cn(-c3ccccc3)nc2-c2ccccc2)C(=O)C1	i	i	i	i	i	76	i	MPTP abs DR=i;MPTP cs DR=5.7
O=C(CNC(=O)c1cc(S(=O)(=O)N2CCCCC2)ccc1N1CCOCC1)Nc1ccc(F)c(F)c1	i	nt	i	i	i	i	nt
c1csc(C2Nc3ccccc3-c3nc4ccccc4n32)c1 (stereo not drawn)	i	i	i	i	24	52	75
COc1ccc(NC(=O)COc2ccc(N(C)S(=O)(=O)c3ccc(Cl)cc3)cc2)cc1OC	i	i	nt	i	i	76	90
CSc1ccc(S(=O)(=O)Nc2ccc3c4c(cccc24)CC3)cc1	i	i	i	i	i	61	73
COc1cc(CNc2ncnc3c2[nH]c2ccc(C)cc23)cc(OC)c1	i	i	i	i	i	86	83
CC1CCCCc2nc3c(c(=O)n21)CCCC3 (stereo not drawn)	nt	nt	nt	nt	nt	i	nt
Cc1cccc(C)c1NC(=S)NCCSc1ccc(Cl)cc1	i	i	i	i	i	82.1	86.3
COc1ccc(-c2csc(NC(=O)CSc3nnc(Nc4ccccc4C)s3)n2)cc1	i	i	i	i	i	i	nt
O=C(CNC(=O)c1ccccc1F)NCc1cccnc1	i	i	i	i	i	i	nt
Cc1cccc(C2=NN(c3ccccc3)[C@@H](C(=O)N3CCOC3=O)[C@@H]2c2ccc(F)cc2)c1	i	nt	nt	i	i	i	nt
CCCn1c(SCC(=O)Nc2nc3ccccc3s2)nc2c1c(=O)n(C)c(=O)n2C	i	i	i	i	i	85	i	MPTP abs DR=19;MPTP cs DR=14
Cc1ccc(/C=C2\SC(=S)N(/N=C/c3cc([N+](=O)[O-])ccc3O)C2=O)o1	i	i	i	i	i	72	i
O=C(Nc1ccc2nc(-c3ccccc3)[nH]c2c1)c1ccco1	i	nt	i	i	i	i	nt
